We go through 28 compounds from the antibiotic and cytotoxicity screens of Wong et al. (2023).

Each structure is given as a SMILES string. Hit rate of the full screen: of about 39,000 compounds, about 3,300 (8.5%) were called active. The full list was thinned out, with actives kept by preference.

The subject of this experiment is HepG2. The experiment is described as follows: cytotoxicity call (relative viability < 0.9). As to conditions: 10 µM.
For the compound `C[C@@H]1CCCCO[C@H](CN(C)Cc2ccncc2)[C@@H](C)CN([C@@H](C)CO)C(=O)c2cc(NC(=O)Nc3ccc(F)cc3)ccc2O1`, the cytotoxicity call is “inactive”.
As for `O=C(C[C@@H]1CC[C@H]2[C@@H](COC[C@@H](O)CN2Cc2cc(F)ccc2F)O1)N[C@H]1CCN(Cc2ccccc2)C1`, the entry is “inactive”; as for `Cc1ccc(-c2cnc3c(c2)C(=O)N([C@H](C)CO)C[C@H](C)[C@@H](CN(C)C(=O)Cc2ccncc2)O3)cc1`, “inactive”; as for `COc1ccc(NC(=O)Nc2ccc3c(c2)C(=O)N([C@@H](C)CO)C[C@H](C)[C@@H](CN(C)S(=O)(=O)c2ccc(Cl)cc2)OCCCC[C@@H](C)O3)cc1`, “inactive”.
The result for `COCC(=O)Nc1ccc2c(c1)C(=O)N(C)[C@@H]1CC[C@@H](CC(=O)NCc3ccc(OC)cc3)O[C@H]1CO2` reads “inactive”.
For the compound `C[C@@H]1CN([C@H](C)CO)C(=O)c2cc(NS(=O)(=O)c3ccc(Cl)cc3)ccc2O[C@H]1CN(C)Cc1ccc(-c2ccccc2)cc1`, the cytotoxicity call was “inactive”.
The result for `C[C@H](CO)N1C[C@H](C)[C@H](CN(C)C(=O)NC2CCCCC2)OCCCC[C@H](C)Oc2ccc(NS(=O)(=O)c3cccs3)cc2C1=O` reads “inactive”.
As for `C[C@H]1CCCCO[C@H](CN(C)C(=O)Nc2ccc(C(F)(F)F)cc2)[C@@H](C)CN([C@@H](C)CO)C(=O)c2cc(NS(=O)(=O)c3ccccc3)ccc2O1`, the entry is “active”; as for `COc1ccc(S(=O)(=O)N[C@@H]2CC[C@@H](CC(=O)N3CCC(Cc4ccccc4)CC3)O[C@H]2CO)cc1`, “inactive”; as for `C[C@@H]1CN([C@H](C)CO)S(=O)(=O)c2ccc(C#Cc3ccccc3F)cc2O[C@@H]1CN(C)CC1CC1`, “inactive”.
The result for `C[C@@H]1CN([C@@H](C)CO)C(=O)c2cc(NC(=O)Nc3cccc4ccccc34)ccc2O[C@@H](C)CCCCO[C@H]1CN(C)Cc1ccc(C(F)(F)F)cc1` reads “inactive”.
`O=C(C[C@H]1CC[C@H]2[C@@H](COC[C@@H](O)CN2S(=O)(=O)c2cccc(Cl)c2)O1)NCc1ccc2c(c1)OCO2`: the cytotoxicity call was “inactive”.
As for `CC1CCC(NC(=O)N(CCCl)[NH2+][O-])CC1` (configuration not stated), the entry is “inactive”.
The result for `Cc1noc(C)c1S(=O)(=O)Nc1ccc2c(c1)C(=O)N([C@@H](C)CO)C[C@H](C)[C@@H](CN(C)S(=O)(=O)c1cn(C)cn1)OCCCC[C@H](C)O2` reads “inactive”.
As for `CC1=C(C(=O)OCCN(Cc2ccccc2)c2ccccc2)[C@H](c2cccc([N+](=O)[O-])c2)C(P2(=O)OCC(C)(C)CO2)=C(C)N1`, the entry is “inactive”; as for `C[C@@H]1CCCCO[C@H](CN(C)Cc2ccccc2)[C@H](C)CN([C@@H](C)CO)C(=O)c2cc(NS(=O)(=O)c3ccc(Cl)cc3)ccc2O1`, “active”.
Regarding `C[C@H](CO)N1C[C@H](C)[C@@H](CN(C)S(=O)(=O)c2ccc(Cl)cc2)OCCCC[C@H](C)Oc2ccc(NC(=O)Cc3ccccc3)cc2C1=O`, the cytotoxicity call is “active”.
For the compound `COc1ccc(NC(=O)N(C)C[C@H]2Oc3ncc(C#CCN(C)C)cc3C(=O)N([C@H](C)CO)C[C@H]2C)cc1`, the cytotoxicity call was “inactive”.
As for `CC(C)NC(=O)Nc1ccc2c(c1)CC(=O)N([C@H](C)CO)C[C@@H](C)[C@H](CN(C)C(=O)NC1CCCCC1)O2`, the entry is “inactive”; as for `COc1cccc(NC(=O)N(C)C[C@@H]2Oc3cc(C#Cc4ccncc4)ccc3S(=O)(=O)N([C@@H](C)CO)C[C@@H]2C)c1`, “active”.
The result for `C[C@H](CO)N1C[C@H](C)[C@H](CN(C)S(=O)(=O)c2ccc(Cl)cc2)Oc2ccc(NC(=O)Nc3ccc(C(F)(F)F)cc3)cc2C1=O` reads “active”.
On to `CN1CCCC1c1cccnc1.O=C(O)C(O)C(O)C(=O)O.O=C(O)C(O)C(O)C(=O)O` (configuration not stated), for which the cytotoxicity call was “inactive”.
For `C[C@H](CO)N1C[C@H](C)[C@H](CN(C)Cc2ccc(C(=O)Nc3ccccc3N)cc2)Oc2ccc(NC(=O)NC3CCCCC3)cc2CC1=O`, the cytotoxicity call was “inactive”.
As for `C[C@H](CO)N1C[C@H](C)[C@@H](CN(C)C(=O)Nc2ccccc2)Oc2cc(Br)ccc2S1(=O)=O`, the entry is “inactive”; as for `Cc1noc(C)c1S(=O)(=O)Nc1ccc2c(c1)C(=O)N([C@H](C)CO)C[C@H](C)[C@H](CN(C)CC1CC1)O2`, “inactive”.
As for `C[C@@H]1CN([C@H](C)CO)C(=O)Cc2cc(NS(=O)(=O)c3ccccc3)ccc2O[C@H]1CN(C)S(=O)(=O)c1cn(C)cn1`, the entry is “active”.
Take `CCCCC1C(=O)N(c2ccccc2)N(c2ccccc2)C1=O`: the cytotoxicity call is “inactive”.
The result for `C[C@@H]1CCCCO[C@@H](CN(C)C(=O)CCCN(C)C)[C@@H](C)CN([C@@H](C)CO)C(=O)c2cc(N(C)C)ccc2O1` reads “inactive”.
